Reference: PubChem BioAssay
Results filed as inconclusive are left out. Activity calls are given as the source filed them.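 How the source made its calls, unless noted: active means percent response above a set limit, the screen-wide mean plus 3 SD (cut at about 130% in these data); inactive means the rest.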

Assays:
[1] = yeast TOR pathway RPL19A-GFP modulators, primary screen, cell-based, S. cerevisiae, multiplex flow cytometry (AID 1862; in the data active means percent of DMSO control GFP below about 86%;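 further: lower values mimic rapamycin by blocking the RPL19A rise seen in DMSO cells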); details: S. cerevisiae RPL19A-GFP strain, flow cytometry fluorescence, 3 h; at 10 µM; stronger effect = lower value
[2] = modulators of MEP2-GFP levels in yeast, primary screen, S. cerevisiae, multiplex flow cytometry (AID 1867;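 active means GFP response, as percent of the DMSO control, above the screen-wide mean plus 3 SD, about 139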;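 further: median GFP channel fluorescence of barcode-gated MEP2-GFP cells measured by flow cytometry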); details: S. cerevisiae MEP2-GFP strain, 3 h, at 10 µM, stronger effect = higher value, 100% means same as DMSO wells
[3] = modulators of CIT2-GFP expression in yeast, primary screen, S. cerevisiae, GFP fusion, multiplex flow cytometry (AID 1870); details: 3 h, at 10 µM, stronger effect = higher value;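 further: barcoded CIT2-GFP strain pooled with four other GFP strains with rapamycin as positive control; median GFP fluorescence per well over plate mean of DMSO wells so 100% = DMSO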
[4] = modulators of LAP4-GFP expression in yeast, primary screen, S. cerevisiae, multiplex flow cytometry (AID 1873;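 active means GFP signal, as percent of the solvent control, above the screen mean plus 3 SD, about 149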); details: 3 h, at 10 µM, stronger effect = higher value
[5] = modulators of AGP1-GFP expression in yeast TOR pathway, primary screen, cell-based, multiplex flow cytometry, S. cerevisiae (AID 1887;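 active means GFP signal above the screen-wide mean plus 3 SD, that is over about 124.5% of the solvent control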;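 further: AGP1-GFP fusion strain of S. cerevisiae within a five-strain barcoded multiplex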); details: 3 h, at 10 µM, stronger effect = higher value
[6] = inhibitors of CD8+ T cell-vesicle binding, pilot screen, LFA-1/ICAM-1 modulator project, MLPCN validation set, flow cytometry (AID 2523;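 active means response below a set limit, under 55% cells CD8-positive and vesicle-bound, and CD8 cells' 90th-percentile brightness under 279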;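 on vesicle binding response: mean PE anti-B7-1 fluorescence of CD8+ cells relative to row control; 100% = QL9-loaded vesicles with DMSO vehicle in the same plate row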); details: 2C mouse CD8+ T cells, at 7 µM, stronger effect = lower value; double positive events: measured here: CD8+/vesicle+ event percentage
[7] = target: Integrin beta-1 (Homo sapiens) + Integrin alpha-4 (Homo sapiens) (UniProt P13612+P05556); assay: inhibition of HUTS-21 binding to VLA-4, pilot screen, VLA-4 allosteric modulator project, U937 cells, HUTS-21 mAb, flow cytometry, validation set (AID 2674;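 active means inhibition above 50%, about 3 SD of the validation set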;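 further: antibody binding induced by the VLA-4 ligand LDV present at three times its Kd; 0% = LDV ligand with antibody and no compound and 100% = antibody without LDV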); details: HUTS-21 LIBS mAb binding, at 6.7 µM, stronger effect = higher value, binding induced by LDV ligand
[8] = superoxide lowering in aged yeast cells, pilot screen, validation compound set (AID 2706;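 active means superoxide response below 65% of plate, a cut near 3 SD across the whole screen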;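 further: yeast exposed to compound for one week at 30 degrees C before staining; 100% = mean of all compound wells on the same plate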); details: S. cerevisiae aging, superoxide DHE fluorescence; at 10 µM; stronger effect = lower value
[9] = target: Beta-adrenergic receptor kinase 1 (Homo sapiens) (UniProt P25098); assay: GRK2 binders displacing RNA aptamer, biochemical, validation, human GRK2, bead flow cytometry (AID 488806;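 active means aptamer binding inhibition above 30%, about 3 SD of noise from non-fluorescent compounds; inactive means inhibition at or below 30%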); details: bead-bound GRK2, FAM-aptamer displacement, at 10 µM, stronger effect = higher value
[10] = target: Beta-2 adrenergic receptor (Homo sapiens) (UniProt P07550); assay: beta2AR agonists driving receptor internalization, pilot screen, cell-based, FAP fluorogen, flow cytometry, validation set (AID 504459;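 active means percent response above 42, roughly 3 SD of non-fluorescent test compounds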;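 further: agonist-driven loss of surface beta2AR via internalization measured by FAP dye flow cytometry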); details: Am2.2-beta2AR cells, FAP surface receptor flow cytometry; at 10 µM; stronger effect = higher value
[11] = target: AP-2 complex subunit beta (Homo sapiens) (UniProt P63010); assay: inhibitors of arrestin peptide binding to AP2, pilot screen, biochemical, validation set, GST-AP2 beads, flow cytometry (AID 504541;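 active means inhibition above 54%, about 3 SD of non-fluorescent compounds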;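 further: AP2 carries R879A mutation and is captured from E. coli lysate; bead-bound FITC arrestin peptide fluorescence measuring arrestin peptide binding to AP2; 0% = DMSO wells and 100% = excess unlabeled arrestin peptide control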); details: FITC arrestin peptide, at 10 µM, stronger effect = higher value, AP2 beta2 appendage fragment, R879A mutant
[12] = yeast V-ATPase proton transport modulators, S. cerevisiae, pHLuorin, HTS validation (AID 504600; in the data active means response above about 15%;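 further: plate controls were DMSO for no effect and reference compound for full effect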); details: S. cerevisiae pHLuorin cytosolic pH, at 10 µM, stronger effect = higher value
[13] = test system: anti-desmoglein-3 scFv antibody binding to human DSG3; assay: inhibitors of anti-DSG3 scFv binding to DSG3, pilot screen, biochemical, validation compound set, bead-based, flow cytometry (AID 588368;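 active means binding below the plate cutoff, the plate median minus 3 SD, with a reading above zero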;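 further: signal is the median channel fluorescence of bead-bound GFP antibody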); details: Protein G beads, DSG3-Fc, scFv-GFP binding, at 10 µM, stronger effect = lower value
[14] = inhibitors of fungal efflux pumps CDR1, CDR2, MDR1, pilot screen, validation compound set, multiplex, phenotypic (AID 588506;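 active means efflux inhibition above 0.42, the validation set average plus 4 SD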;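 further: Nile Red retained in cells so higher fluorescence means more efflux inhibition; 0 = negative control wells and 1 = enniatin B 25 µM full block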); details: S. cerevisiae pump-expressing triplex, Nile Red efflux flow cytometry; at 10 µM; stronger effect = higher value; the pumps come from Candida albicans
[15] = target: ATP-binding cassette sub-family B member 6 (Homo sapiens) (UniProt Q9NP58); assay: ABCB6 transporter inhibitors, pilot screen, K562-ABCB6 cells, flow cytometry, validation set (AID 588550;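 active means inhibition above the screen-wide mean plus 3 SD, about 51%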;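 further: 0% = DMSO wells and 100% = benzethonium chloride 70 µM positive control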); details: K562-ABCB6 porphyrin accumulation, 1 h, at 10 µM, stronger effect = higher value
[16] = promoters of myeloid differentiation in arrested cells, primary screen, cell-based, GFP/MAC1 double positive, flow cytometry, validation set (AID 588685;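 active means differentiation response of at least 50%, scaled between solvent and reference control, from cells with both markers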;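 further: compound exposure lasts four days before antibody staining and flow analysis; 0% = DMSO wells and 100% = 5 µM fulvestrant positive control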); details: ER-HoxA9 marrow cells, stronger effect = higher value, normalized: vehicle 0, fulvestrant 100

Integrin beta-1 (Homo sapiens) + Integrin alpha-4 (Homo sapiens), sequence (P05556 whole entry, looked up): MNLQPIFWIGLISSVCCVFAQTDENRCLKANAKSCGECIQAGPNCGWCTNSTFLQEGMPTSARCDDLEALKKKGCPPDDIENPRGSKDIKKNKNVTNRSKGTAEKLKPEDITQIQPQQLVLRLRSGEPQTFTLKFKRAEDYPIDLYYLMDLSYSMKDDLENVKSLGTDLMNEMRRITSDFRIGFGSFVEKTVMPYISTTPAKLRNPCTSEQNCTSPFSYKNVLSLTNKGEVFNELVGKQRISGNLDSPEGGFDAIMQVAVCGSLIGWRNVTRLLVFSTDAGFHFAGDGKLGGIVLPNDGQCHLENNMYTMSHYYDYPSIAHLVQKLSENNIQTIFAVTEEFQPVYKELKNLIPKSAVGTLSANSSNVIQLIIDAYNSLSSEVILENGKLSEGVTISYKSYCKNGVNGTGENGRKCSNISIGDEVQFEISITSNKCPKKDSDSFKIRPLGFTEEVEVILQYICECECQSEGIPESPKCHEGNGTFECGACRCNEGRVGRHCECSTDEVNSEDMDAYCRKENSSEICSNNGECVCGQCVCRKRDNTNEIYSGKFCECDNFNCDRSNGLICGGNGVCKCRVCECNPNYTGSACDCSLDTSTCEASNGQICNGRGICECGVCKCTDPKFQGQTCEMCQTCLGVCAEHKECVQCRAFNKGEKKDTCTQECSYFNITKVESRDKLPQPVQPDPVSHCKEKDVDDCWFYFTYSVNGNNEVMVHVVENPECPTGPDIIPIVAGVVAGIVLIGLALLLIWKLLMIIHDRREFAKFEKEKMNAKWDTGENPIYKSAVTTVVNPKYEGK
Integrin beta-1 (Homo sapiens) + Integrin alpha-4 (Homo sapiens), sequence (P13612 whole entry, looked up): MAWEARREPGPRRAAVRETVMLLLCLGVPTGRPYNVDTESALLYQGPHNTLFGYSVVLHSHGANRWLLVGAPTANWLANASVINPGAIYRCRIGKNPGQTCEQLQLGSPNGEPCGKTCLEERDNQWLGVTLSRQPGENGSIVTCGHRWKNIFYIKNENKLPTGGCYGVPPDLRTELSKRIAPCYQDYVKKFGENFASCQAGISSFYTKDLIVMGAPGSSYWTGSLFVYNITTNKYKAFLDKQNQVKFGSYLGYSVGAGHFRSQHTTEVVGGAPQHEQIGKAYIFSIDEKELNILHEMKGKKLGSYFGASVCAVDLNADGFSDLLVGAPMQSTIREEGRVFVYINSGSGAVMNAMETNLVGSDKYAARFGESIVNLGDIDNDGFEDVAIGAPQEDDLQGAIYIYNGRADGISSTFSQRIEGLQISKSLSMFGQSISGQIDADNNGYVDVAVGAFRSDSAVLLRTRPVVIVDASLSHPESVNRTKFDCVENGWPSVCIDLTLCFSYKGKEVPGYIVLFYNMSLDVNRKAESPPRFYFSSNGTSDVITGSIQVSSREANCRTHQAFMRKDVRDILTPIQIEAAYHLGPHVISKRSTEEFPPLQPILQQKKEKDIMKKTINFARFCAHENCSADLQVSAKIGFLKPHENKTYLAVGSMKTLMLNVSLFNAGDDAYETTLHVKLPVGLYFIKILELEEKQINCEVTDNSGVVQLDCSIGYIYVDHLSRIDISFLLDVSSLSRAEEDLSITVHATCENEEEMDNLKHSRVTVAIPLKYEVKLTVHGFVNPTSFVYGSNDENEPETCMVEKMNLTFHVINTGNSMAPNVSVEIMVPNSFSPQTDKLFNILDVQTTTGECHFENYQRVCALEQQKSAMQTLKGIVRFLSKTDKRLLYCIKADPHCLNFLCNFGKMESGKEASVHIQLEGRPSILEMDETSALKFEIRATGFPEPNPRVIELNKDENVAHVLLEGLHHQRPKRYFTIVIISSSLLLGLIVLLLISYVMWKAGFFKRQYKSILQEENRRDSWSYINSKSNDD
AP-2 complex subunit beta (Homo sapiens), sequence (P63010 whole entry, looked up, the tested form may be a part, one chain of several): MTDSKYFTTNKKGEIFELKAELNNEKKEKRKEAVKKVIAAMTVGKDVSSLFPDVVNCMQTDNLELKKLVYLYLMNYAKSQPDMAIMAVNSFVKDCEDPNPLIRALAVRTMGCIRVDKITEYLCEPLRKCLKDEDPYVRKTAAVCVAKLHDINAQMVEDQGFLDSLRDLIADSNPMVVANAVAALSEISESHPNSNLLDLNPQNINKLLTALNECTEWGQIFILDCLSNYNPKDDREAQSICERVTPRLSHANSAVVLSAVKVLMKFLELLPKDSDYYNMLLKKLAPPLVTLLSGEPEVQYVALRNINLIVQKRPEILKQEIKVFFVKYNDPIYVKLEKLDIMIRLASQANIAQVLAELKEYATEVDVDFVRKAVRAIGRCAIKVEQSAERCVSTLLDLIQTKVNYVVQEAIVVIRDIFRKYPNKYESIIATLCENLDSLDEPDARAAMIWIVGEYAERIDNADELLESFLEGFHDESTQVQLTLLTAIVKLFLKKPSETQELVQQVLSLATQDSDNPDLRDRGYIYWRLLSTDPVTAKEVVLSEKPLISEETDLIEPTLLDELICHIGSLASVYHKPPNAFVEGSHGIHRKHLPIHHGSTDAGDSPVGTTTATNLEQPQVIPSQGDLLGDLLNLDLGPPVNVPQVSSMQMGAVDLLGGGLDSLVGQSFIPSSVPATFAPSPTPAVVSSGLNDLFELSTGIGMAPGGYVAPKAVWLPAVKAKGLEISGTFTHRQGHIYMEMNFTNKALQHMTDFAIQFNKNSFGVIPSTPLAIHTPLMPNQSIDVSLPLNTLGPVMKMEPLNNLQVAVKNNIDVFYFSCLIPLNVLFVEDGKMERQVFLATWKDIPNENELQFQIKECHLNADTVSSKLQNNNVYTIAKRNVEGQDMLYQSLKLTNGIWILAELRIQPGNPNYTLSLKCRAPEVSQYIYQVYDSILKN
ATP-binding cassette sub-family B member 6 (Homo sapiens), sequence (Q9NP58 whole entry, looked up): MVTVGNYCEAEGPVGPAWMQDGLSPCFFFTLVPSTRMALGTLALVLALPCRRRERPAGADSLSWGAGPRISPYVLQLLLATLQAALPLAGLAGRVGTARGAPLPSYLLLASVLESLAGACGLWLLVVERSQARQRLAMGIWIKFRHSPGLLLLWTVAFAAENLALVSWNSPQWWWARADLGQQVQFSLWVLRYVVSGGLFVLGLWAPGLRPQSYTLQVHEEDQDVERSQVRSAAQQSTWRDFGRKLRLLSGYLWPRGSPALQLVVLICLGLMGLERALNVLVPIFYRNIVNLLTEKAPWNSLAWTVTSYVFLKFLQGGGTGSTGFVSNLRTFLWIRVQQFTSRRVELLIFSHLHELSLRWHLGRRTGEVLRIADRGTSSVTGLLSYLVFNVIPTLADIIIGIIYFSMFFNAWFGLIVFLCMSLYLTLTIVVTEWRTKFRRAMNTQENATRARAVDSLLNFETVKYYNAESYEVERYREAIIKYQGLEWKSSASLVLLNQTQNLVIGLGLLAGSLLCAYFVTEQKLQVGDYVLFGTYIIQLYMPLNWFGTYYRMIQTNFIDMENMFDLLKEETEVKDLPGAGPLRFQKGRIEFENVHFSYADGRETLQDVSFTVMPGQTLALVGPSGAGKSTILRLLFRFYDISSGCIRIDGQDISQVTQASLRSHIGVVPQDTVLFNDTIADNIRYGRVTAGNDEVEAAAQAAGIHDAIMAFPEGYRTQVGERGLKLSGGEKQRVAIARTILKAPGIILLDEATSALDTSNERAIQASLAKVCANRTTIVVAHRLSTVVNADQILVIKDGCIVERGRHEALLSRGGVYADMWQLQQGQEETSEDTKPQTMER
Beta-2 adrenergic receptor (Homo sapiens), sequence (P07550 whole entry, looked up): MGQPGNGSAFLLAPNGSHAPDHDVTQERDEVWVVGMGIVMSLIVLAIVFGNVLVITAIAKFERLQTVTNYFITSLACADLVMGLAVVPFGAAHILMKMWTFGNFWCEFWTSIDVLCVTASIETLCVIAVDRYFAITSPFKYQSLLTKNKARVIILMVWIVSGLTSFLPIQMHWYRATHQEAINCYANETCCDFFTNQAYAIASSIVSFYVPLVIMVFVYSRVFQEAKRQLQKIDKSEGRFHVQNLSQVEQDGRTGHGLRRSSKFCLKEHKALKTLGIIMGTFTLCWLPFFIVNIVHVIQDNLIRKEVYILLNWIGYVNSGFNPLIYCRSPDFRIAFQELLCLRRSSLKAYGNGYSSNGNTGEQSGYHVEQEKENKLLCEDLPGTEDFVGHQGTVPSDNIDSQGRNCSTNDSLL
Beta-adrenergic receptor kinase 1 (Homo sapiens), sequence (P25098 whole entry, looked up): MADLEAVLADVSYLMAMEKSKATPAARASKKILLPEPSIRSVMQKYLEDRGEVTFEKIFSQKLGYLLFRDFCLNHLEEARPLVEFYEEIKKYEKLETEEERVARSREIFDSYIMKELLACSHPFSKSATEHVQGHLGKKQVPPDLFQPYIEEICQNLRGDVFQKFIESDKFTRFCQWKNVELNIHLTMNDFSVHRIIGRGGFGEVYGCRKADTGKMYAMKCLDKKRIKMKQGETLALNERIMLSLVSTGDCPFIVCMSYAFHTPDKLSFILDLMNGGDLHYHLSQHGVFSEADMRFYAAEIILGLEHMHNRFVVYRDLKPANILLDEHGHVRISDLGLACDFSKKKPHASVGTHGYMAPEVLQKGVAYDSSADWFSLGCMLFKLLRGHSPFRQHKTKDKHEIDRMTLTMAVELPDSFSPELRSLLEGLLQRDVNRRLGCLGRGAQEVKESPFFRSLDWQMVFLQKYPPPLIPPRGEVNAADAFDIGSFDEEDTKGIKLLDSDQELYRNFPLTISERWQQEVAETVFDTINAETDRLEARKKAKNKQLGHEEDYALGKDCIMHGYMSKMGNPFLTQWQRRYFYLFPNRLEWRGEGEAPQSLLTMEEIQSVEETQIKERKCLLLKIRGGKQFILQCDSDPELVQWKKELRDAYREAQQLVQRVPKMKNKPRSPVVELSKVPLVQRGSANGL

O=C(CN1C(=O)c2ccccc2C1=O)Nc1cccc([N+](=O)[O-])c1
61.2%: double positive events [6]
inactive: percent of DMSO control GFP [1] 103% | GFP response vs DMSO [2] 98.7% | percent response of DMSO control [3] 109% | GFP response vs DMSO [4] 100% | GFP response, % of DMSO [5] 106% | vesicle binding response [6] 130% | inhibition [7] -18.5% | superoxide response (% of plate) [8] 94.2% | aptamer binding inhibition [9] -3% | response [10] -3.16% | inhibition [11] 35% | response [12] -0.16% | binding (% of control) [13] 101% | efflux inhibition (fraction of control) [14] 0.005 | inhibition [15] 7% | differentiation response [16] -10.4%

CCOc1cc2c3c(c1)C(C)=CC(C)(C)N3C(=O)C2=O
inactive: percent of DMSO control GFP [1] 95% | GFP response vs DMSO [2] 111% | percent response of DMSO control [3] 103% | GFP response vs DMSO [4] 108% | GFP response, % of DMSO [5] 102% | inhibition [7] 35.1% | superoxide response (% of plate) [8] 108% | aptamer binding inhibition [9] 0% | response [10] 23% | inhibition [11] 51.5% | response [12] -5.76% | binding (% of control) [13] 101% | efflux inhibition (fraction of control) [14] -0.13 | inhibition [15] 4% | differentiation response [16] -0.8%
43.2%: double positive events [6]
active: vesicle binding response [6] 11.7%

Cc1cccc(NC(=O)c2cc3ccccc3o2)c1
inactive: percent of DMSO control GFP [1] 94.6% | GFP response vs DMSO [2] 115% | percent response of DMSO control [3] 112% | GFP response vs DMSO [4] 90.8% | GFP response, % of DMSO [5] 86.3% | vesicle binding response [6] 162% | inhibition [7] 5.49% | superoxide response (% of plate) [8] 90.5% | aptamer binding inhibition [9] 2% | response [10] -1.7% | inhibition [11] 1.31% | response [12] -0.5% | binding (% of control) [13] 102% | efflux inhibition (fraction of control) [14] -0.24 | inhibition [15] 17% | differentiation response [16] 3.28%
69.2%: double positive events [6]

OC(CCCN1CCC(O)(c2ccc(Cl)cc2)CC1)c1ccc(F)cc1 (stereo not given)
49.2%: double positive events [6]
inactive: percent of DMSO control GFP [1] 99.6% | GFP response vs DMSO [2] 103% | percent response of DMSO control [3] 108% | GFP response vs DMSO [4] 101% | GFP response, % of DMSO [5] 106% | vesicle binding response [6] 168% | inhibition [7] -14.5% | superoxide response (% of plate) [8] 96% | aptamer binding inhibition [9] -3% | response [10] 5.29% | inhibition [11] -4.86% | response [12] -0.08% | binding (% of control) [13] 104% | efflux inhibition (fraction of control) [14] -0.005 | inhibition [15] -1% | differentiation response [16] 10.1%

COc1ccccc1C(=O)Oc1ccc2c(c1)O/C(=C\c1ccncc1)C2=O
inactive: percent of DMSO control GFP [1] 94.7% | GFP response vs DMSO [2] 105% | percent response of DMSO control [3] 97.7% | GFP response vs DMSO [4] 126% | GFP response, % of DMSO [5] 105% | vesicle binding response [6] 274% | inhibition [7] -58.2% | superoxide response (% of plate) [8] 119% | aptamer binding inhibition [9] -1% | response [10] -22.5% | inhibition [11] 3.83% | response [12] 0.47% | binding (% of control) [13] 103% | efflux inhibition (fraction of control) [14] 0.17 | inhibition [15] -9% | differentiation response [16] 10.8%
63.9%: double positive events [6]

CC[C@]1(O)CC2CN(CCc3c([nH]c4ccccc34)[C@@](C(=O)OC)(c3cc4c(cc3OC)N(C=O)[C@H]3[C@@](O)(C(=O)OC)[C@H](OC(C)=O)[C@]5(CC)C=CCN6CC[C@]43[C@@H]65)C2)C1 (stereo not given in full)
inactive: percent of DMSO control GFP [1] 103% | GFP response vs DMSO [2] 98.5% | percent response of DMSO control [3] 101% | GFP response vs DMSO [4] 94% | GFP response, % of DMSO [5] 98.5% | vesicle binding response [6] 204% | inhibition [7] 48.7% | superoxide response (% of plate) [8] 93% | aptamer binding inhibition [9] 3% | response [10] 23.4% | inhibition [11] -4.62% | response [12] 6.03% | binding (% of control) [13] 97.2% | efflux inhibition (fraction of control) [14] 0.12 | differentiation response [16] 4%
61.8%: double positive events [6]
active: inhibition [15] 112%

CC1(C)CC(C(CC(=O)N2CCCC2)Cc2ccccc2)CCO1 (stereo not given)
inactive: percent of DMSO control GFP [1] 100% | GFP response vs DMSO [2] 99.7% | percent response of DMSO control [3] 104% | GFP response vs DMSO [4] 102% | GFP response, % of DMSO [5] 106% | vesicle binding response [6] 118% | inhibition [7] -2.43% | superoxide response (% of plate) [8] 107% | aptamer binding inhibition [9] -2% | response [10] -11% | inhibition [11] 21.8% | response [12] -8.82% | binding (% of control) [13] 103% | efflux inhibition (fraction of control) [14] 0.36 | inhibition [15] 18% | differentiation response [16] 15.9%
62.9%: double positive events [6]

CC(=O)Nc1ccc(CN2CCN(C3CCCCC3)C(CCO)C2)cc1 (stereo not given)
inactive: percent of DMSO control GFP [1] 102% | GFP response vs DMSO [2] 104% | percent response of DMSO control [3] 101% | GFP response vs DMSO [4] 114% | GFP response, % of DMSO [5] 120% | vesicle binding response [6] 172% | inhibition [7] -0.27% | superoxide response (% of plate) [8] 102% | aptamer binding inhibition [9] 0% | response [10] -18.9% | inhibition [11] -3.58% | response [12] -1.9% | binding (% of control) [13] 111% | efflux inhibition (fraction of control) [14] 0.12 | inhibition [15] 2% | differentiation response [16] -10.9%
62.8%: double positive events [6]

Cc1ccccc1NC(=O)NCCc1c[nH]c2ccccc12
60.8%: double positive events [6]
inactive: percent of DMSO control GFP [1] 101% | GFP response vs DMSO [2] 107% | percent response of DMSO control [3] 101% | GFP response vs DMSO [4] 89.4% | GFP response, % of DMSO [5] 98.8% | vesicle binding response [6] 12.4% | inhibition [7] 9.71% | superoxide response (% of plate) [8] 96.6% | aptamer binding inhibition [9] 2% | response [10] 9.05% | inhibition [11] 7.09% | response [12] -3.03% | binding (% of control) [13] 101% | efflux inhibition (fraction of control) [14] 0.07 | inhibition [15] 10% | differentiation response [16] -1.88%

CC(C)C(CCN1C(=O)CCC1=O)C1CCOC(C)(C)C1 (stereo not given)
inactive: percent of DMSO control GFP [1] 103% | GFP response vs DMSO [2] 104% | percent response of DMSO control [3] 100% | GFP response vs DMSO [4] 95.8% | GFP response, % of DMSO [5] 101% | vesicle binding response [6] 130% | inhibition [7] 3.98% | superoxide response (% of plate) [8] 103% | aptamer binding inhibition [9] 11% | response [10] -1.22% | inhibition [11] -12.4% | response [12] -0.12% | binding (% of control) [13] 98.8% | efflux inhibition (fraction of control) [14] 0.42 | inhibition [15] 10% | differentiation response [16] 4.97%
62.8%: double positive events [6]
